Experimental data published in PubChem BioAssay (Tox21).
Inconclusive results are not listed. Calls of active or inactive are those of the source. Unless noted, calls come from the whole dose curve; as a rule, active = well fitted curve in the direction sought with a large enough effect in the repeat runs; inconclusive = weak or mixed curves; inactive = no such curve, though single readings can be large; an effect the other way counts as inactive or inconclusive.

Columns and labels:
[1] = qHTS assay to identify small molecule antagonists of the estrogen related receptor signaling pathway with the pleiotropic PPARgamma coactivator (PGC) from Tox21 10K library (AID 1224841; call rule not given here; note: actives are mostly falling curves and most rising ones were filed inactive; nearly all actives have a fitted effect of over 50% in size; note: potency is the fitted concentration of half-maximal effect); settings: PGC/ERR reporter cell line, ONE-Glo luciferase, 18 h; series mostly up to 92.4 µM
In short: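 In the PGC/ERR line, DMSO solutions of test chemicals are pin-delivered to 2,000 cells/well six hours after dispensing. Following eighteen hours' incubation, One-Glo reagent is added and luminescence recorded.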

[2] = qHTS assay to identify small molecule agonists of the estrogen related receptor signaling pathway with the pleiotropic PPARgamma coactivator (PGC) from Tox21 10K library (AID 1224842); settings: PGC/ERR reporter cell line, luciferase ONE-Glo, 18 h; series mostly up to 92.4 µM; note: nearly all actives have a fitted effect of over 15% in size
In short: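 Luminescence from One-Glo (30 min, room temperature) measured after PGC/ERR cells had 18 h at 37 C with pinned compound (23 nL in DMSO). Cells had been seeded at 2,000 per well and pre-incubated 6 h.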

[3] = biological target: Thyrotropin receptor (Homo sapiens) (UniProt P16473); assay: qHTS assay to identify small molecule agonists of the thyroid stimulating hormone receptor (TSHR) signaling pathway (AID 1224843; calls by dose curve; note: nearly all actives have a fitted effect of over 45% in size); settings: TSHR-HEK293 cells, cAMP HTRF, agonist mode, 30 min; series mostly up to 92.4 µM
Thyrotropin receptor (Homo sapiens), sequence (P16473 whole entry, looked up): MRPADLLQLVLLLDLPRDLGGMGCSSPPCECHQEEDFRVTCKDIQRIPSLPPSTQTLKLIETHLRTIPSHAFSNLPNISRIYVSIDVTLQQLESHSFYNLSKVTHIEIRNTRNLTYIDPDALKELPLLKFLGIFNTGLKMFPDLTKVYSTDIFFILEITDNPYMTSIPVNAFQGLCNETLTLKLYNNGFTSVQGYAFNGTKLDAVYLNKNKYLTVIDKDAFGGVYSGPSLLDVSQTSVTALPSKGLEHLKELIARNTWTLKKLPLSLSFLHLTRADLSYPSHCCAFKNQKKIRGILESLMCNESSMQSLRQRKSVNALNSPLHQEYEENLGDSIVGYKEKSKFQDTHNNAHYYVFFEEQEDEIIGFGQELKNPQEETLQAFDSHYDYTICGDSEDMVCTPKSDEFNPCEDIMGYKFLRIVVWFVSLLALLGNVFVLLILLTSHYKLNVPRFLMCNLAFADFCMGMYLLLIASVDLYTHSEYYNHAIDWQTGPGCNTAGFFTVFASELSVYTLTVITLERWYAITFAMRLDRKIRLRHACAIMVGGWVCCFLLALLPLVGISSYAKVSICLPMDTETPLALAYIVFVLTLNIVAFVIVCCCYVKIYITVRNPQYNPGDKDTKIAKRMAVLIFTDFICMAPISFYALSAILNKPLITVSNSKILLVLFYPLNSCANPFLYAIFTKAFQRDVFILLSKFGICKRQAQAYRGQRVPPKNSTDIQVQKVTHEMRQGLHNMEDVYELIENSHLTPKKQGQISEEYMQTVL
In short: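 A cell-based cAMP HTRF format was run in TSHR-transfected HEK293 cells, 800 per well. Treatment: 30 min, room temperature. Detection: 1 h with labelled cAMP and anti-cAMP cryptate. Concentration-response over 15 points, three replicates.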

[4] = qHTS assay to identify small molecule agonists of the hypoxia (HIF-1) signaling pathway - cell viability counter screen (AID 1224844; calls by dose curve; note: nearly all actives have a fitted effect of over 50% in size); settings: HRE-bla ME-180 viability, CellTiter-Glo luminescence, 17 h; series mostly up to 76.8 µM
In short: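 Same wells as the HIF-1 reporter screen; ME-180 cells carrying HRE-bla, 17 hr treatment at 37C; CellTiter-Glo luminescence read after 30 min at room temperature.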

[5] = qHTS assay to identify small molecule agonists of H2AX (AID 1224845; active = well fitted activation curve with a large enough effect in the signal ratio in the repeat runs, not every such curve was filed as active; the % refers to the signal ratio); settings: CHO-K1 phospho-H2AX Ser139 HTRF, 3 h; series mostly up to 154 µM
In short: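 Phospho-H2AX Ser139 measured by HTRF (ex 320 nm; em 665 and 620 nm) after 24 hr antibody incubation. Compounds, 15 concentrations, 0.76% DMSO, were applied to CHO-K1 cells for 3hr at 37C before lysis.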

[6] = qHTS assay to identify small molecule agonists of the hypoxia (HIF-1) signaling pathway (AID 1224846; active = well fitted activation curve with a large enough effect in the signal ratio in the repeat runs, not every such curve was filed as active; the % refers to the signal ratio); settings: HRE-bla ME-180 cells, beta-lactamase ratio, 17 h; series mostly up to 76.8 µM
In short: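 In ME-180 cells bearing an HRE-bla construct, 17 h treatment with DMSO-dissolved compounds at 37C was followed by CCF4-AM loading to quantify reporter induction.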

[7] = qHTS assay to identify small molecule antagonists of the estrogen related receptor (ERR) signaling pathway from Tox21 library (AID 1224848); settings: ERR reporter cell line, luciferase antagonist mode, 18 h; series mostly up to 92.4 µM; note: nearly all actives have a fitted effect of over 50% in size
In short: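 ERR cell line, 2,000 cells/well. 6 h settle, then compound (DMSO) added; 18 h at 37 C; ONE-Glo luminescence after 30 min RT.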

[8] = qHTS assay to identify small molecule agonists of the estrogen related receptor (ERR) signaling pathway from Tox21 library (AID 1224849; calls by dose curve; note: nearly all actives have a fitted effect of over 15% in size); settings: ERR reporter cell line, ONE-Glo luciferase, 18 h; at 92.4 µM (top of the series) unless noted
In short: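 Reporter cells (ERR, NTP source) treated with Tox21 10K compounds 18 h, 37 C. Readout: ONE-Glo luminescence, 30 min RT.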

[9] = qHTS RealTime-Glo MT Cell Viability Assay in HepG2 cells - 24 hour (AID 1224867); settings: RealTime-Glo luminescence; series mostly up to 76.8 µM; note: nearly all actives have a fitted effect of over 50% in size
In short: (§1)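 Viability was tracked continuously by NanoLuc luminescence from prosubstrate reduced by living HepG2 cells, at successive time points over 40 h of compound exposure. Cells with reagent were preincubated 5 h at 37 °C before compound addition.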

[10] = qHTS RealTime-Glo MT Cell Viability Assay in HEK293 cells - 32 hour (AID 1224868); settings: RealTime-Glo luminescence; series mostly up to 76.8 µM
In short: (§2)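 Viability tracked continuously by luminescence as live cells reduce a prosubstrate for NanoLuc; HEK293 cells preincubated 5 h, compound-treated at 37 C, and read at 0, 8, 16, 24, 32 and 40 h.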

[11] = A CellTox Green Cytotoxicity Assay to monitor cytotoxicity in HEK293 cells - 0 hour (AID 1224869); settings: CellTox Green fluorescence; series mostly up to 76.8 µM; note: nearly all actives have a fitted effect of over 50% in size
In short: (§3)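 Homogeneous no-lysis format: HEK293 cell suspension mixed with CellTox Green reagent, seeded, incubated 5 h at 37 C/5% CO2, then dosed by pintool with compound in DMSO.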

[12] = qHTS RealTime-Glo MT Cell Viability Assay in HepG2 cells - 40 hour (AID 1224870); settings: RealTime-Glo luminescence; series mostly up to 76.8 µM; note: nearly all actives have a fitted effect of over 50% in size
In short: (§4)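 Real-time viability: cells seeded at 600 per well together with NanoLuc and cell-permeant prosubstrate, compounds added after 5 h incubation. Luminescence tracked at 0, 8, 16, 24, 32 and 40 h of exposure.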

[13] = A CellTox Green Cytotoxicity Assay to monitor cytotoxicity in HEK293 cells - 40 hour (AID 1224871); settings: CellTox Green fluorescence; series mostly up to 76.8 µM; note: nearly all actives have a fitted effect of over 45% in size
In short: as §3

[14] = qHTS RealTime-Glo MT Cell Viability Assay in HEK293 cells - 16 hour (AID 1224872); settings: RealTime-Glo luminescence; series mostly up to 76.8 µM
In short: as §2

[15] = qHTS RealTime-Glo MT Cell Viability Assay in HepG2 cells - 8 hour (AID 1224873); settings: RealTime-Glo luminescence; series mostly up to 76.8 µM; note: nearly all actives have a fitted effect of over 55% in size
In short: as §4

[16] = qHTS RealTime-Glo MT Cell Viability Assay in HEK293 cells - 40 hour (AID 1224874); settings: RealTime-Glo luminescence, active compounds read low; note: nearly all actives have a fitted effect of over 50% in size
In short: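 Measured as luminescence from the same continuously cultured HEK293 wells at successive time points (0, 8, 16, 24, 32, 40 h) after compound addition. Reagent present from seeding; dosing at 5 h; incubation 37 C.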

[17] = A CellTox Green Cytotoxicity Assay to monitor cytotoxicity in HEK293 cells - 24 hour (AID 1224875); settings: CellTox Green fluorescence; series mostly up to 76.8 µM; note: nearly all actives have a fitted effect of over 45% in size; note: potency is the fitted concentration of half-maximal effect
In short: as §3

[18] = A CellTox Green Cytotoxicity Assay to monitor cytotoxicity in HepG2 cells - 16 hour (AID 1224876); settings: CellTox Green fluorescence; series mostly up to 76.8 µM; note: nearly all actives have a fitted effect of over 45% in size; note: potency is the fitted concentration of half-maximal effect
In short: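 Fluorescent DNA-binding dye, 600 HepG2 cells/well, 5 h preincubation then compound in DMSO; same plates read at 0–40 h, 37 C.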

[19] = qHTS RealTime-Glo MT Cell Viability Assay in HepG2 cells - 32 hour (AID 1224877); settings: RealTime-Glo luminescence; series mostly up to 76.8 µM; note: nearly all actives have a fitted effect of over 55% in size
In short: as §1

[20] = qHTS assay to identify small molecule agonists of H2AX - cell viability counter screen (AID 1224847; calls by dose curve;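 note: wild-type CHO-K1 cells; top concentration of the series differs between compounds; nearly all actives have a fitted effect of over 30% in size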); settings: CHO-K1 viability, CellTiter-Glo luminescence, 3 h; series mostly up to 154 µM
In short: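 Counter-screen for viability: CellTiter-Glo ATP luminescence read after 3 h compound treatment (15-point titration, 0.76% DMSO final) of CHO-K1 cells at 37C, with 30 min room-temperature reagent incubation.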
% is set by controls: 0 for no effect and ±100 for the full control effect.

O=C(O)CCCCCCCCCC(=O)O
inactive: Potency [1] | Potency [2] | Potency [3] | outcome [4] | outcome [5] | outcome [6] | outcome [7] | activity change, positive = activation [8] 3.45% | outcome [9] | outcome [10] | outcome [11] | outcome [12] | Potency [13] | outcome [14] | outcome [15] | max response [16] 0.0039% | Potency [17] | Potency [18] | outcome [19]

CC(=O)SC[C@@H](C)C(=O)N1CCC[C@H]1C(=O)N[C@@H](Cc1ccccc1)C(=O)O
inactive: Potency [1] | Potency [2] | Potency [3] | outcome [4] | outcome [5] | outcome [6] | outcome [20] | outcome [7] | activity change, positive = activation [8] 7.31% [at 42.5 µM] | outcome [9] | outcome [11] | outcome [12] | Potency [13] | outcome [14] | outcome [15] | max response [16] 3.03% | Potency [17] | Potency [18] | outcome [19]

O=C(O)Cc1c(Cl)ccc(Cl)c1Cl
inactive: Potency [1] | Potency [2] | Potency [3] | outcome [4] | outcome [6] | outcome [20] | outcome [7] | activity change, positive = activation [8] 6.33% | outcome [9] | outcome [10] | outcome [11] | outcome [12] | Potency [13] | outcome [15] | Potency [17] | Potency [18] | outcome [19]

COc1cnc(NS(=O)(=O)c2ccc(N)cc2)nc1
inactive: Potency [1] | Potency [2] | Potency [3] | outcome [4] | outcome [5] | outcome [6] | outcome [20] | outcome [7] | activity change, positive = activation [8] 4.16% [at 42.5 µM] | outcome [9] | outcome [10] | outcome [11] | outcome [12] | Potency [13] | outcome [14] | outcome [15] | max response [16] 3.91% | Potency [17] | Potency [18] | outcome [19]

CC/C=C\CCOC(=O)c1ccccc1
inactive: Potency [1] | Potency [2] | Potency [3] | outcome [4] | outcome [6] | outcome [7] | activity change, positive = activation [8] 5.28% | outcome [9] | outcome [10] | outcome [11] | outcome [12] | outcome [15] | max response [16] -28.3% | Potency [17] | Potency [18] | outcome [19]

NNC(=O)OCc1ccccc1
inactive: Potency [1] | Potency [2] | Potency [3] | outcome [4] | outcome [5] | outcome [6] | outcome [20] | outcome [7] | activity change, positive = activation [8] -10.3% | outcome [9] | outcome [11] | outcome [12] | Potency [13] | outcome [15] | max response [16] -4.79% | Potency [17] | Potency [18] | outcome [19]

CC(=O)SCC(CC(=O)c1ccc(C)cc1)C(=O)O (stereo not given)
inactive: Potency [1] | Potency [2] | Potency [3] | outcome [4] | outcome [5] | outcome [6] | outcome [20] | outcome [7] | activity change, positive = activation [8] 8.89% [at 42.5 µM] | outcome [9] | outcome [11] | outcome [12] | Potency [13] | outcome [15] | Potency [18] | outcome [19]

CCN1CCN(C(=O)N[C@@H](C(=O)N[C@@H]2C(=O)N3[C@@H]2SC(C)(C)[C@H]3C(=O)O)c2ccccc2)C(=O)C1=O
inactive: Potency [1] | Potency [2] | Potency [3] | outcome [4] | outcome [5] | outcome [20] | outcome [7] | activity change, positive = activation [8] 8.89% [at 42.5 µM] | outcome [9] | outcome [10] | outcome [12] | Potency [13] | outcome [14] | outcome [15] | max response [16] 1.08% | Potency [17] | Potency [18] | outcome [19]

COC(=O)N/N=C/c1c[n+]([O-])c2ccccc2[n+]1[O-]
active: Potency [17] 21.3 µM | Potency [18] 23.9 µM
inactive: Potency [1] | Potency [2] | Potency [3] | outcome [4] | outcome [6] | outcome [20] | outcome [7] | activity change, positive = activation [8] 16.4% [at 42.5 µM] | outcome [9] | outcome [10] | outcome [11] | outcome [12] | outcome [14] | outcome [15] | max response [16] 5.36% | outcome [19]

CCC(C)c1nccnc1OC (stereo not given)
inactive: Potency [1] | Potency [2] | Potency [3] | outcome [4] | outcome [5] | outcome [6] | outcome [20] | outcome [7] | activity change, positive = activation [8] 1.46% | outcome [9] | outcome [10] | outcome [12] | Potency [13] | outcome [15] | max response [16] 1.32% | Potency [17] | Potency [18] | outcome [19]

C[n+]1ccccc1/C=N/O
inactive: Potency [1] | Potency [2] | Potency [3] | outcome [4] | outcome [5] | outcome [20] | outcome [7] | activity change, positive = activation [8] 0.0992% [at 42.5 µM] | outcome [9] | outcome [11] | outcome [12] | Potency [13] | outcome [14] | outcome [15] | max response [16] 0.0286% | Potency [17] | Potency [18] | outcome [19]

C=CC(=O)CC
inactive: Potency [1] | Potency [2] | Potency [3] | outcome [4] | outcome [5] | outcome [6] | outcome [20] | outcome [7] | activity change, positive = activation [8] -1.79% | outcome [9] | outcome [10] | outcome [11] | outcome [12] | Potency [13] | outcome [15] | max response [16] 0.33% | Potency [17] | Potency [18] | outcome [19]

CC(C)OC(=O)C(C(=O)OC(C)C)=C1SC=CS1
inactive: Potency [1] | Potency [2] | Potency [3] | outcome [4] | outcome [5] | outcome [6] | activity change, positive = activation [8] -19.5% [at 42.5 µM] | outcome [9] | outcome [11] | outcome [12] | Potency [13] | outcome [15] | Potency [17] | Potency [18] | outcome [19]

O=C1Nc2ccccc2C1=O
active: Potency [1] 13.6 µM
inactive: Potency [2] | Potency [3] | outcome [4] | outcome [5] | outcome [6] | outcome [20] | outcome [7] | activity change, positive = activation [8] -1.92% | outcome [9] | outcome [11] | outcome [12] | Potency [13] | Potency [17] | Potency [18] | outcome [19]

CC/C=C/CCCCCCCCCCOC(C)=O
inactive: Potency [1] | Potency [2] | Potency [3] | outcome [4] | outcome [5] | outcome [6] | outcome [7] | activity change, positive = activation [8] 0.111% | outcome [9] | outcome [10] | outcome [11] | outcome [12] | Potency [13] | outcome [14] | outcome [15] | Potency [17] | Potency [18] | outcome [19]
